# In publication PMC5540273 (PLoS ONE, 2017):
# Tests used:
# Details in all cases: concentration: 1 μM, replicates: in singlicate; n = 1
# IKK-alpha = system: T1, IKK-alpha
# T1 construct: gene CHUK
# IKK-beta = system: T2, IKK-beta
# T2 construct: gene IKBKB
# IKK-epsilon = system: T3, IKK-epsilon
# T3 construct: gene IKBKE
# INSRR = system: INSRR
# INSR = system: INSR
# IRAK1 = system: IRAK1
# IRAK3 = system: IRAK3
# IRAK4 = system: IRAK4
# ITK = system: ITK
# [1] = system: JAK1(JH1domain-catalytic)
# 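Further: KINOMEscan kinase panel screen.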
SMILES,%Inh (IKK-alpha) [%],%Inh (IKK-beta) [%],%Inh (IKK-epsilon) [%],%Inh (INSRR) [%],%Inh (INSR) [%],%Inh (IRAK1) [%],%Inh (IRAK3) [%],%Inh (IRAK4) [%],%Inh (ITK) [%],%Inh [1] [%]
Cc1cc(-c2ccnc(Nc3cccc(C#N)c3)n2)cc(C)c1O [GSK1440913],61,67,28,23,0,52,82,11,9,0
Cc1ccc(C)c(NC(=O)Nc2ccc(C)c(-c3ccc(C(=O)Nc4ccncc4)cc3)c2)c1 [GSK1398473],0,8,0,0,0,5,1,19,13,0
Nc1ncnc2scc(-c3ccc(NC(=O)Cc4cc(F)ccc4F)cc3)c12.O=C(O)C(F)(F)F [SB-731254-M],4,0,45,65,15,0,16,0,0,0
Fc1cc(Cl)ccc1Nc1ccnc2cc(-c3ccc(CN4CCSCC4)o3)ccc12 [GW560106],31,9,0,0,0,18,7,0,8,11
COC(=O)Nc1nc2ccc(Oc3ccc(NC(=O)Nc4cc(C(F)(F)F)ccc4F)cc3)cc2[nH]1.Cl [GW654607],72,36,17,0,0,21,6,3,0,69
N#CC1(c2cccc(C(=O)Nc3cccc(Oc4ccc5nc(NC(=O)C6CC6)sc5n4)c3)c2)CC1,0,0,0,0,0,0,0,0,0,8
CN(C)CCOc1ccc(-c2cc(-c3ccc(Cl)c(O)c3)c(-c3ccncc3)[nH]2)cc1.Cl.Cl [SB-684387],9,82,30,0,14,16,0,0,0,20
O=C(O)C(F)(F)F.O=c1[nH]ccc2nc(N[C@@H]3CCNC3)nc(Nc3ccc4c(c3)S(=O)(=O)CC4)c12 [GSK2181306],87,60,61,40,58,98.4,0,15,30,89
Cc1nn2c(=O)cc(N3CCO[C@H](C)C3)nc2n1Cc1cccc(Cl)c1Cl [GSK2373693],36,81,0,0,4,78,0,25,15,9
CCn1c(-c2nonc2N)nc2c(-c3ccccc3)ncc(OCCCN)c21.O=C(O)C(F)(F)F.O=C(O)C(F)(F)F [GSK260205],32,16,3,0,0,29,0,21,14,11
COc1cc(Nc2nccc(N3CCC(NC(=O)Nc4ccc5c(c4)OCO5)C3)n2)cc(OC)c1OC (centres unmarked) [GSK1379766],27,11,29,0,25,80,85,44,10,12
Cn1cc(-c2cnc(N)c3c(-c4ccc5c(c4)CCN5C(=O)Cc4ccccc4)csc23)cn1 [GSK2593074],0,0,59,13,12,0,5,0,23,0
Nc1ncc(-c2cn[nH]c2)c2scc(-c3ccc4c(c3)CCN4C(=O)Cc3ccccc3)c12 [GSK2593067],0,31,50,24,13,0,25,0,25,2
NCCC(NC(=O)c1cc(Br)c(-c2ccnc3[nH]ccc23)s1)c1ccccc1.O=C(O)C(F)(F)F.O=C(O)C(F)(F)F (centres unmarked) [GSK1307810],52,57,17,0,0,96.8,9,0,7,79
c1ccc(Oc2ccc(Nc3ccnc4cc(-c5ccc(CN6CCCCC6)o5)ccc34)cc2)nc1 [GW567143],12,8,0,5,10,24,0,6,10,0
Cl.Cl.NC(CNC(=O)c1cc(Br)c(-c2ccnc3[nH]ccc23)s1)c1ccccc1 (centres unmarked) [GSK1322949],73,69,18,0,9,90.4,55,11,31,24

SMILES,%Inh (IKK-alpha) [%],%Inh (IKK-beta) [%],%Inh (IKK-epsilon) [%],%Inh (INSRR) [%],%Inh (INSR) [%],%Inh (IRAK1) [%],%Inh (IRAK3) [%],%Inh (IRAK4) [%],%Inh (ITK) [%],%Inh [1] [%]
COC(=O)Nc1nc2cc(Oc3ccc(NC(=O)Nc4cccc(SC)c4)cc3)ccc2[nH]1.Cl [GW697999],35,0,10,0,0,36,24,12,26,2
CCNc1nccc(-c2c(-c3ccc(F)cc3)ncn2C2CCN(C)CC2)n1,0,0,0,100,0,0,21,0,0,0
Cc1cccc(Nc2nc(N[C@H]3CCCC[C@H]3N)ncc2C(N)=O)c1.Cl [GSK986310],0,11,34,8,26,88,17,86,29,77
CN(C)c1ncnc2nc[nH]c12 [SKF-31736],23,15,0,9,0,43,0,4,0,0
Cc1ccc(O)cc1Nc1ccnc2ccc(C(C)(C)C)cc12 [GW856805],52,45,6,18,16,13,0,0,0,2
Cl.O=C(Nc1ccc(Oc2ccc3[nH]c(NC(=O)c4ccco4)nc3c2)cc1)Nc1cc(C(F)(F)F)ccc1F [GW683134],85,49,0,55,52,20,0,23,8,91.2
Cc1ccccc1CC(=O)N1CCc2cc(-c3cn(C)c4ncnc(N)c34)ccc21 [GSK2603346],12,28,49,8,0,0,0,6,20,5
Nc1ncc(-c2ccc3nccc(-c4ccncc4)c3c2)cc1S(=O)(=O)N1CCCCC1 [GSK1693850],0,0,12,0,0,39,86,10,12,10
COc1cccc(-c2nc(-c3ccccc3)[nH]c2-c2ccncc2)c1 [SB-610250],33,35,0,0,5,48,0,46,15,23
Cc1ccc(NC(=O)c2ccnc(N3CCCCC3)c2)cc1-c1ccc(C(=O)NCC2CC2)cc1 [GW775610],0,0,0,0,0,0,0,0,51,52
Cn1cc(-c2ccc3c(c2)CCN3C(=O)Cc2cc(F)cc(F)c2F)c2c(N)ncnc21 [GSK2634140],0,12,75,0,0,7,6,0,20,1
CN1CCN(Cc2ccc(NC(=O)Nc3ccc(N(C)c4ccnc(Nc5ccc(CS(C)(=O)=O)cc5)n4)cc3)cc2)CC1.Cl [GW827654],29,22,28,0,42,44,66,15,28,61
Cc1ccc(O)cc1Nc1ccnc2cc(-c3ccc(CN4CCCCC4)o3)ccc12 [GW557777],0,0,0,4,0,0,0,0,56,1
O=C(Nc1n[nH]c2nc(-c3cccc(O)c3)ccc12)C1CC1 [SB-711805],0,0,0,0,0,0,0,0,0,0
CC(C)c1nc(-c2cccc(NS(=O)(=O)c3c(F)cccc3F)c2)c(-c2ccnc(Nc3ccc(N4CCOCC4)nc3)n2)s1.Cl [GSK1723980],0,0,39,0,0,0,1,6,95.7,0
Cc1ccc(NC(=O)c2ccc(Cl)c(Cl)c2)cc1-c1ccc(C(=O)Nc2ccncc2)cc1 [GSK1398460],0,10,24,0,0,0,3,7,10,9
